About 83,000 compounds went through this panel and 20% of them were active in at least one assay; those are over-represented in the sample as a whole.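 Single-concentration screen, 48 h exposure, 96-well plates. Endpoint: percent growth. Below 10 = active.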 Unmarked numbers belong to inactive results. The source made the active and inactive calls.
Tests used:
Experiment in all cases: NCI-60 one-dose screen, 48 h (100 = growth as untreated, 0 = no growth, -100 = all killed)
Conditions in all cases: 10 µM unless noted
[1] = system: SR leukemia
[2] = system: RPMI-8226 leukemia
[3] = system: OVCAR-8 ovarian
[4] = system: OVCAR-5 ovarian
[5] = system: OVCAR-4 ovarian
[6] = system: SK-OV-3 ovarian
[7] = system: IGROV1 ovarian
[8] = system: OVCAR-3 ovarian
[9] = system: HS 578T breast
[10] = system: T-47D breast
[11] = system: BT-549 breast
[12] = system: MDA-MB-435 melanoma
[13] = system: SW-620 colon
[14] = system: MCF7 breast
[15] = system: HCT-116 colon
[16] = system: HCC-2998 colon
[17] = system: KM12 colon
[18] = system: NCI/ADR-RES ovarian

| Structure (SMILES) | growth [1] | growth [2] | growth [3] | growth [4] | growth [5] | growth [6] | growth [7] | growth [8] | growth [9] | growth [10] | growth [11] | growth [12] | growth [13] | growth [14] | growth [15] | growth [16] | growth [17] | growth [18] [%] |
| --- | --- | --- | --- | --- | --- | --- | --- | --- | --- | --- | --- | --- | --- | --- | --- | --- | --- | --- |
| CN(C)c1ccc(C2CC(c3ccccc3)=NN2/C=C2\SC(=O)NC2=O)cc1 (configuration not stated) | 50.8% | 87.7% | 100% | 94.2% | 82.6% | 115% | 94% | 101% | 98.1% | 86.7% | 87% | 83.1% | 83.9% | 65.4% | 85.9% | 101% | 82.2% |  |
| CC(C)(C)OC(=O)N[C@@H](Cc1ccccc1)C(=O)N(Cc1ccccc1)C1(C(=O)NCc2ccccc2)CCN(Cc2ccccc2)CC1 | -0.167% (active) | 22.8% | 22.6% | 31.1% | 24.2% | 69.9% | 59.1% | 48.5% | 71.5% | 38% | 71% | 41% | 22.9% | 25.2% | 20.9% | 47% | 18.7% |  |
| CC1=C(C#N)C(C)(C)C(C#N)=C(C)N1 | 95.8% | 98.3% | 100% | 87.7% | 99.2% | 110% | 121% | 107% | 102% | 96.6% | 100% | 105% | 102% | 96.7% | 104% | 108% | 103% |  |
| CCCOC(=O)C1(O)CCCC1 | 94.4% | 96.5% | 102% | 87.2% | 102% | 111% | 107% | 129% |  | 97.2% | 113% | 101% | 104% | 97.9% | 97.3% | 108% | 116% | 108 |
| CCn1cc(C(=O)O)c(=O)c2cc(F)c(N3CCN(S(=O)(=O)c4cccc5ccccc45)CC3)cc21 | 2.85% (active) | 6.47% (active) | 8.43% (active) | 15.5% | 23.9% | 15.6% | 13.7% | -6.25% (active) |  | 5.29% (active) | -4.35% (active) | 11.4% | 22.8% | 14.6% | 5.45% (active) | 31.6% | 11.7% | 21.4 |
| COc1cc(OC)c(C(=O)/C=C/c2ccc(C(F)(F)F)cc2)c(OC)c1 | 31.6% | 25.3% | 40.3% | 105% | 56.5% | 75.4% | 52.1% | 16.9% | 66.2% | 26.6% | -3.68% (active) | 23.8% |  | 19.7% | 20.4% | 85% | 36.6% |  |
| COc1cc(Br)c(OC)cc1Br | 111% | 96.2% | 105% | 93% | 102% | 101% | 79.5% | 96.8% | 94.1% | 82% | 97.7% | 105% | 94.7% | 63.1% | 91.5% | 99.6% | 76.3% |  |
| O=C1N=C(c2c(-c3[nH]c(=O)c4ccc(Br)cc4c3O)c(O)c3ccccc3c2O)C(=O)c2cc(Br)ccc21 | 20.8% | 6.4% (active) | -23.5% (active) | 10.4% | -59.7% (active) | -32.6% (active) | -55.9% (active) | -81.5% (active) | -21.9% (active) | -34.2% (active) | -25.4% (active) | -63.4% (active) | -70.7% (active) | -35.2% (active) | -21.7% (active) |  | -53.2% (active) |  |
| CCN(C(=O)c1cc2ncccc2[nH]1)[C@H]1CCC[C@@H](NCc2cccc(F)c2)C1 | 99.6% | 91.8% | 103% | 81.6% | 104% | 103% | 91.1% | 95.7% | 109% | 78.1% | 104% | 97.4% | 98.5% | 95.7% | 111% | 91.6% | 97.3% |  |
| CSc1ccccc1C#C/C=C\C#Cc1ccccc1N1CCCC1=O | 12.5% | 22.2% | 74.9% | 72.2% | 59.7% | 85.8% | -32.2% (active) | 50.9% |  | 63.2% | 69.7% | 8.9% (active) | 26.9% | 37.6% | 34.4% | 50.2% | 44.4% | 41.5 |
| COc1ccc(-c2nc3sccn3c2-c2ccnc(NCCNS(=O)(=O)c3ccc(C(F)(F)F)cc3)n2)cc1 | 11.6% | 8.83% (active) | 7.86% (active) | 59% | 15.9% | 29.6% | 16.2% | 2.1% (active) | 41% | -11.8% (active) | 2.22% (active) | 2.65% (active) | 33.7% | 8.53% (active) | 10% | 23.7% | 4.4% (active) |  |
| CC(C)C(C(=O)CCN(C)C)c1ccc(Cl)cc1 (configuration not stated) | 84% | 67.5% | 93.3% | 115% | 109% | 85.2% | 105% | 108% | 101% | 82.9% | 90.5% | 107% | 108% | 87.4% | 79.9% | 104% | 104% |  |
| CCN(CC)P(=O)(N(CC)CC)N(CCCSC/C=C(\C)CC/C=C(\C)CCC=C(C)C)CCCN1CCN(C)CC1 | 22.9% | 94.6% | 97.1% | 103% | 92.5% | 103% | 110% | 104% |  | 88.9% | 102% | 100% | 101% | 97.6% | 97.1% | 104% | 108% | 106 |
| Clc1ccc([I+]c2ccc(Cl)cc2Cl)c(Cl)c1 | 22.8% | -25.7% (active) | -1.2% (active) | -25.9% (active) | 0.221% (active) | 96.7% | 39.7% | -75.5% (active) | 79% | -44.9% (active) | 7.13% (active) | 82.2% |  | -30.9% (active) | -37.7% (active) | 58.3% | 39.3% |  |
| O=C(NCCc1c[nH]c2ccccc12)C1Cc2ccccc2CN1C(=O)c1ccco1 (configuration not stated) | 65.5% | 87.3% | 100% | 125% | 96.9% | 125% | 3.58% (active) | 104% | 118% | 105% | 102% | 116% | 103% | 90.3% | 102% | 164% | 105% |  |
| COc1ccccc1CNCCCN1C(=O)c2ccc3c4c(ccc(c24)C1=O)C(=O)N(CCCNCCCCNCCCCN)C3=O | 2.93% (active) | 17.3% | -18.2% (active) | 24.5% | -33.8% (active) | 28% | -57.8% (active) | 1.36% (active) |  | -1.05% (active) | 102% | -59.7% (active) | 2.99% (active) | -34.9% (active) | 3.34% (active) | -4.93% (active) | 5.46% (active) | 62.2 |
| O=S(=O)(NCCCNc1nccc(-c2c(-c3ccc(F)c(O)c3)nc3sccn23)n1)c1ccc(Cl)cc1 | 61.6% | 43.1% | 52.9% | 129% | 99.1% | 85.3% | 80.2% | 88.7% | 91.1% | 66.1% | 101% | 32.5% | 99.2% | 77.2% | 46.3% | 112% | 75.1% |  |
| c1ccc(CCn2nnc3c(Nc4ccc(N5CCOCC5)cc4)ncnc32)cc1 | 36% | 68.2% | 86.2% | 88.1% | 89.3% | 93.1% | 95.3% | 85.9% | 97.3% |  |  | 23.8% | 62.8% | 89.1% | 54% | 105% | 53.2% | 78.8 |
